# ADAM10 inh: inhibits human ADAM10; inhibition, % at 7 µM; O14672; 370,000 tested, 0.62% active; recombinant ADAM10, EDANS/DABCYL FRET peptide cleavage, 3 h; AID 720582;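 active means inhibition above a per-campaign cutoff equal to the mean of compounds falling between control-based bounds plus 3 SD, cut at about 20% in these data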;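 further: 0% = DMSO wells while the 100% control is not disclosed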
# Target sequence (O14672 214-748 limits assumed): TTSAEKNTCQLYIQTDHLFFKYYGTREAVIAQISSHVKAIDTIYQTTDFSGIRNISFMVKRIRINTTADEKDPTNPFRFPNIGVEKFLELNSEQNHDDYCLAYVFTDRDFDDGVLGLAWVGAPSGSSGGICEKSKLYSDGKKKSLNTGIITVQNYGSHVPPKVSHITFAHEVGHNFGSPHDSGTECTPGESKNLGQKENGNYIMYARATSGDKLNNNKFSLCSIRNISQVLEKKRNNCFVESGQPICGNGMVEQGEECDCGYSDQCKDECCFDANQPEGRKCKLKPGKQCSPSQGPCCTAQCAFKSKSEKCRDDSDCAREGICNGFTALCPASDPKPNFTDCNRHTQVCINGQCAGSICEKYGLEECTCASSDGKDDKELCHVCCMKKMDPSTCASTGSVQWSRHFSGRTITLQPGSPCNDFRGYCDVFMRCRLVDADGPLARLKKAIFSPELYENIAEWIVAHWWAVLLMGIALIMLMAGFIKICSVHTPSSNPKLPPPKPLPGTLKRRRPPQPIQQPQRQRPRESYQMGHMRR
# rCAG RNA binder: molecules binding r(CAG) RNA repeats | r(CAG) RNA repeat, TO-PRO-1 dye displacement fluorescence | inhibition, % at 3 µM | 370,000 tested, 1.3% active | AID 651821;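 active means inhibition above the plate cutoff, the mean of all test compounds on that plate plus 3 SD, cut at about 35% in these data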;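 further: 0% = DMSO alone and 100% = 100 µM mitoxantrone as full dye displacement; higher means more dye released from RNA so lower well fluorescence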
# KLK7 zymogen act: activators of human kallikrein-7 zymogen; P49862; purified proKLK7, EDANS-DABCYL substrate fluorescence; 100% is mature enzyme control, 0% vehicle; activation, % at 7 µM; 370,000 tested, 0.9% active; AID 652039;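 active means activation above the mean of all tested compounds plus 3 SD, computed per campaign excluding outliers beyond control limits, cut at about 13% in these data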
# ADAM17 inh: ADAM17 inhibition, QFRET primary screen; 370,000 tested, 0.83% active; AID 720648; recombinant ADAM17, EDANS/DABCYL FRET peptide cleavage; inhibition, % at 6.95 µM; P78536;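 active means inhibition above the mean of compounds lying between control limits plus 3 SD, set per campaign, cut at about 8.5% in these data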;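 further: 0% = DMSO-only wells as the low control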
# MPTP inh: inhibitors of mitochondrial permeability transition pore; isolated mouse mitochondria, Ca2+ swelling absorbance, 30 min; inhibition, % at 10 µM; 360,000 tested, 1.4% active; AID 602449;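 active means inhibition of 50% or more, scaled per plate between neutral and stimulator controls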;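 further: 0% = DMSO wells given calcium and 100% = 1 mM EGTA wells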
# DSG3 Ab inh: human desmoglein-3 autoantibody binding inhibition. DSG3-coupled beads, scFv-anti-DSG3-GFP binding, flow cytometry; active compounds read low. AID 588358. binding (percent of control), % at 10 µM. P32926. 310,000 tested, 0.48% active;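 active means binding more than 3 SD below its plate's average and above zero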;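 further: hits lower antibody fragment binding to DSG3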
# proKLK7 act conf: confirmation of human kallikrein-7 zymogen activators; 3,200 tested, 68% active; shares compounds with KLK7 zymogen act; activation, % at 7 µM; AID 686949; purified proKLK7, EDANS-DABCYL substrate fluorescence; scaled: vehicle 0, mature enzyme 100;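 active means activation, as change over the incubation, above the mean of all tested compounds plus 3 SD, cut at about 13% in these data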
# EDANS-DABCYL int: fluorescence interference counter-screen for KLK7 activators | AID 686952 | 3,200 tested, 80% active | shares compounds with KLK7 zymogen act | activation, % at 7 µM | EDANS-DABCYL substrate fluorescence interference, no enzyme, 4 h; solvent 0%, active enzyme control 100%;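 active means activation above the all-compound mean plus 3 SD, ignoring values outside control-based bounds, cut at about 4.8% in these data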;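 further: value is the 4 h activation minus the activation read at time zero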
# EDANS interf: optically interferes with EDANS-DABCYL fluorescence, kallikrein-7 activator counter-screen. 250 tested, 20% active. EC50, µM. shares compounds with KLK7 zymogen act. AID 720493. EDANS-DABCYL peptide fluorescence interference, no enzyme;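 active means compounds that raise the fluorescence signal in this interference counterscreen, with EC50 at or below 10 µM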;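 further: intact quenched peptide substrate alone read at 355 nm excitation and 520 nm emission; signal is fluorescence gain from T0 to T4 after four hours at room temperature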
# Numbers without * were called inactive; i = inactive; x = no result shown. A selection: hits, their analogues and other compounds. The true share with any hit is near 4.7%.
SMILES,ADAM10 inh,rCAG RNA binder,KLK7 zymogen act,ADAM17 inh,MPTP inh,DSG3 Ab inh,proKLK7 act conf,EDANS-DABCYL int,others
O=C(c1cc(Cl)ccc1F)N1CCCC(c2nc(-c3cccs3)no2)C1 (centres undefined),-8,2,-1,-1,x,x,x,x,
Cc1ccc(C(=O)N/C(=C/c2ccc(Cl)cc2)C(=O)N2CCOCC2)cc1,3,-1,0,0,1,x,x,x,
N#Cc1ccccc1NC(=S)NC(=O)c1cccs1,-40,2,14*,-20,-3,111,14*,16*,
O=C(Nc1nnc(C(F)(F)F)s1)c1c(F)cccc1F,6,1,-1,1,0,94,x,x,
CCCc1cc(NCCCCO)n2c(nc3ccccc32)c1C#N,i,-2,25*,i,4,92,-20,-12,
Cc1cc(Cn2ccnc2)c(C)c([N+](=O)[O-])c1Cn1ccnc1,-1,-3,0,0,-1,99,x,x,
COc1ccc(-c2cc(C(=O)N3CCOCC3)c3cc(C)ccc3n2)cc1,i,2,64*,i,0,100,15*,21*,
CN(C)S(=O)(=O)c1ccc(-c2cn3ccccc3n2)cc1,i,1,30*,-452,1,95,22*,31*,
O=C(N/N=C/c1c(O)n(-c2ccccc2Cl)c(=O)c2ccccc12)C1COc2ccccc2O1 (centres undefined),x,x,x,x,4,103,x,x,
COC(=O)C1=C(C)N(C)C(=NCc2ccc(OC)cc2)NC1c1ccc(F)cc1 (centres undefined),-7,7,0,-4,x,x,x,x,
FC(F)(F)c1ccccc1Cn1ccc2ccc(-c3ccc4ccn(Cc5ccccc5C(F)(F)F)c4c3)cc21,4,4,0,0,x,x,x,x,
CC1=CC2=NC(=O)/C(=C\c3cccn3CCOc3ccc(C)c(C)c3)C(=N)N2O1,6,5,0,5,-20,109,x,x,
CCOC(=O)N1CCN(C(=O)c2ccc3nc4ccsc4c(=O)n3c2)CC1,i,-1,15*,-225,-1,108,25*,20*,EDANS interf=>70
N#Cc1nc(-c2cccs2)oc1N1CCOCC1,i,1,15*,i,0,101,40*,49*,
CC(Sc1ccc(Cl)cc1)C(=O)Nc1ccc2c(c1)OCO2 (centres undefined),3,0,0,2,1,101,x,x,
COC(=O)c1nn(-c2ccccc2)c(Sc2ccc(Cl)cc2)c1/C=N/O,7,-5,0,4,0,108,x,x,
O=C1NC[C@H](CCCCN2C[C@@H](Cc3ccccc3)N(Cc3ccccc3)C(=O)C2=O)N(CCC2CCCCC2)C1=O,-7,1,-1,-6,-3,x,x,x,
Cc1ccccc1Cn1cc(COC(=O)NCCc2c[nH]c3ccccc23)nn1,3,2,0,-1,x,x,x,x,
O=c1c2ccccc2c(/C=N/NS(=O)(=O)c2ccccc2)c(O)n1-c1ccccn1,-140,10,46*,-44,-1,116,92*,94*,
Cc1ccc(S(=O)(=O)NC(C(=O)Oc2ccc3c(C(F)(F)F)cc(=O)oc3c2)c2ccccc2)cc1 (centres undefined),i,-2,48*,i,2,100,55*,73*,
Cc1c(Cc2ccccc2)c(=O)oc2cc(O)ccc12,i,4,88*,i,12,89,71*,80*,

# Bioassay records: PubChem BioAssay, several laboratories
